Laboratory results published in PubChem BioAssay AID2551 (National Center for Advancing Translational Sciences (NCATS), 2010).
Where “and” joins values, the source holds several entries; their conditions need not be identical. Identical values can stand only once. The whole screen tested about 310,000 compounds, of which about 17,000 (5.5%) were called active. A call without a number means that no potency is given here. About 11% were inconclusive and are not listed. The call rests on the fitted dose curve; in most records, active means well fitted inhibition curve with a large enough effect; inconclusive means small, poorly fitted or top-dose-only effect, or effect the other way; inactive means no such curve, though single readings can be large or run the other way. Only a selection was taken, and actives are over-represented in it overall. Where a structure was tested more than once in an assay, its records may differ in their call.

Molecular target: Nuclear receptor ROR-gamma (Mus musculus) (UniProt P51450)
Test: qHTS for inhibitors of ROR gamma transcriptional activity; further: nearly all actives have a fitted effect of over 60% in size
Conditions: Drosophila S2 Gal4-RORgamma UAS-luciferase reporter, 20 h; series mostly up to 53.6 µM
How it was run: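 Schneider cells (Drosophila), stable Gal4 DBD–ROR gamma + UAS-luc; 1 hr cmpd preincubation; Cu2+ induction 700 uM final; 20 hr ambient; luminescence.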
Potency means the concentration at half of the fitted maximal effect.

Sequence of Nuclear receptor ROR-gamma (Mus musculus) (P51450 whole entry, looked up): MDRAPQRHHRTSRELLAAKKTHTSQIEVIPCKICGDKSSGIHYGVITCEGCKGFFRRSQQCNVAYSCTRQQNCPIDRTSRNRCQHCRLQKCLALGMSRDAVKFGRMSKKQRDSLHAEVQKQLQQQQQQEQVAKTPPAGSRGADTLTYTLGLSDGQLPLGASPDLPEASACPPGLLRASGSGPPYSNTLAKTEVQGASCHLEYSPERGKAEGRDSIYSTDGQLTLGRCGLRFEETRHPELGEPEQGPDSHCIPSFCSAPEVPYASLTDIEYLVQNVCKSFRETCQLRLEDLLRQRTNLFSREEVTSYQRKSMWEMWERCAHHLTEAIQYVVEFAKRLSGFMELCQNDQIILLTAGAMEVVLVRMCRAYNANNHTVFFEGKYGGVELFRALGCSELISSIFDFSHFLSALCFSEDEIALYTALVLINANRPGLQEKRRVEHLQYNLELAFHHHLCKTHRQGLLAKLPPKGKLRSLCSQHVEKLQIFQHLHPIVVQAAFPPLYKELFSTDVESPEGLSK

Row | Compound | Potency
1 | CCN1C[C@]2(COC)C(O)C[C@H](OC)[C@@]34C5C[C@]6(O)C(OC)C(O)[C@](OC(C)=O)(C5C6OC(=O)c5ccccc5)C(C(OC)C23)C14 (stereo partly drawn) | inactive
2 | CC(C)(O)c1[se]c2ccccc2c1I | inactive
3 | CCCCC#N | inactive
4 | C=CC#N | inactive
5 | CCCCC(=O)N/N=C/c1c(O)n(-c2ccccc2)c(=O)[nH]c1=O | inactive
6 | O=C(Nc1cccc(F)c1)N1CC[C@@]2(CCCN(C(=O)Oc3ccccc3)C2)C1 | inactive
7 | CN1CCN(C(=O)O[C@@H]2c3nccnc3C(=O)N2c2ccc(Cl)cn2)CC1 | inactive
8 | Cn1c(O)c(C=NCCCC(=O)O)c(=O)n(C)c1=O | inactive
9 | CCN1C[C@]2(C)CC[C@H](O)[C@@]34[C@@H]5CC6[C@@H](OC)C[C@@](O)([C@@H]5[C@@H]6O)[C@H](C[C@@H]23)[C@H]14 | inactive
10 | C[C@@]12CCC3C(CC[C@@H]4CC(O)CC[C@@]34C)C1CCC2O (stereo partly drawn) | inactive
11 | O=P1(Oc2ccccc2)CC(O)C(O)C(COCc2ccccc2)O1 (stereo not drawn) | inactive
12 | O=C1C2CCN(CC2)C1(CO)CO | inactive and 25.1 µM (active)
13 | CC[C@]1(O)C(=O)OCc2c1cc1n(c2=O)Cc2cc3ccccc3nc2-1 | inactive
14 | COc1cccc(-c2nc3ccc(N4CCN(C)CC4)cc3[nH]2)c1 | 1.12 µM (active)
15 | CC(=O)OC1C2CCC3C1(CC(O)[C@@]1(O)[C@@H](CC(O)C1(C)C)[C@]3(C)O)C[C@@]2(C)O (stereo partly drawn) | inactive
16 | CCCCC(=O)N/N=C/c1c(O)n(CC)c(=S)n(CC)c1=O | 2 µM (active)
17 | COc1cc2c(cc1OC)[C@@H]1C(=O)c3ccc(O)c(CC=C(C)C)c3OC1CO2 (stereo partly drawn) | inactive
18 | CC(C)(c1ccccc1)c1ccc(O)cc1 | inactive
19 | CCCCC/C=C\C/C=C\C/C=C\CCCCCCC(=O)NCCO | inactive
20 | CC[N+](C)(CC)CCC[n+]1c(-c2ccccc2)c2cc(N)ccc2c2ccc(N)cc21 | 3.16 µM (active)
21 | Clc1ccc([C@@H]2C[C@H]3CC[C@@H]2N3)cn1 | inactive

Row | Compound | Potency
22 | COc1cccc(C(=O)N2C[C@H]3C[C@@H](C2)c2cccc(=O)n2C3)c1 | inactive
23 | COC(=O)c1ccc2[se]c(CC3CCCCC3)c(I)c2c1 | inactive
24 | CNCC[C@H](Oc1ccc(C(F)(F)F)cc1)c1ccccc1 | inactive
25 | CCN(CC)c1nc(C)cc(OP(=S)(OC)OC)n1 | inactive
26 | C[C@]12O[C@H](C[C@@]1(O)C(=O)O)n1c3ccccc3c3c4c(c5c6ccccc6n2c5c31)CNC4=O | inactive
27 | CCCCC/C=C\C/C=C\C/C=C\C/C=C\CCCCCC(=O)NCCO | inactive
28 | CCCCC(=O)N/N=C/c1c(O)n(CCC2=CCCCC2)c(=O)[nH]c1=O | inactive
29 | C1CC[C@H]([C@@]23C[C@H](C[C@H]4CCCN[C@H]42)[C@@H]2CCCCN2C3)NC1 | inactive
30 | Cc1ccc(-n2c(O)c(C=NCC3CCCO3)c(=O)[nH]c2=O)c(C)c1 (stereo not drawn) | inactive
31 | CCOc1ccc(-c2cc(C)[n+](CCN(CC)CC)c(-c3ccc(OCC)cc3)c2)cc1 | inactive
32 | CC(C)(c1ccc(OC[C@@H]2CO2)cc1)c1ccc(OC[C@H]2CO2)cc1 | inactive
33 | CC/C(=N\NC(=O)c1ccccc1O)c1c(O)n(Cc2ccccc2)c(=O)[nH]c1=O | 12.6 µM (active)
34 | COC1CC(OC2CC[C@@]3(C=O)C4CC[C@]5(C)C(C6=CC(=O)OC6)CC[C@@]5(O)C4CC[C@]3(O)C2)OC(C)C1O (stereo partly drawn) | inactive
35 | O=C(N/N=C/c1c(O)n(C2CC2)c(=S)[nH]c1=O)c1ccccc1 | 14.1 µM (active)
36 | c1ccc2c(c1)[I+]c1ccccc1-2 | inactive
37 | CN1CCN(c2cc(N3CCNCC3)ccc2[N+](=O)[O-])CC1 | inactive
38 | COc1ccccc1-c1[se]c2ccccc2c1I | inactive
39 | c1ccc(CCCCN2CCC(c3ccccc3)CC2)cc1 | inactive
40 | C[C@@H]1C[C@@H]2O[C@H]2/C=C\C=C\C(=O)Cc2c(Cl)c(O)cc(O)c2C(=O)O1 | 10 µM (active)
41 | C=CCSSCC=C | inactive
42 | N#Cc1cc(Br)c(O)c(Br)c1 | inactive

Row | Compound | Potency
43 | CCCCCCCCc1[se]c2ccccc2c1Br | inactive
44 | O=[N+]([O-])c1ccc(Cl)c(Cl)c1 | inactive
45 | Cc1nc2ccccn2c1P(=S)(N1CCCCC1)N1CCCCC1 | 7.08 µM (active)
46 | CCCCCn1c(=O)c(C(=O)NCc2ccccn2)c(O)c2ccccc21 | 5.01 µM (active)
47 | CC(C)(Cc1c[nH]c2ccc(Cl)cc12)NCCOc1ccccc1OCC1CC1 | 12.6 µM (active)
48 | CC(=C1C(=O)c2ccccc2C1=O)N1CCN(CCN=Cc2c(O)n(C)c(=O)n(C)c2=O)CC1 | 7.08 µM (active)
49 | O=C(O)c1ccccc1NC(=O)C1C2CCC(O2)C1C(=O)O (stereo not drawn) | inactive
50 | N[C@H](Cc1o[nH]c(=O)c1Cl)C(=O)O | inactive
51 | COC(=O)N1C(c2ccccc2)C1c1ccccc1 (stereo not drawn) | inactive
52 | CN1C2CC3CC1C(O3)C2O (stereo not drawn) | inactive
53 | COc1cccc(OC)c1C(=O)NC(=S)N1C[C@H]2C[C@H](C1)c1cccc(=O)n1C2 | inactive
54 | COc1cc(-n2c(=S)[nH]c3ccc(C)cc3c2=O)c(Cl)cc1Cl | 2.51 µM (active)
55 | COC1=C[C@]23CCCN2CCc2cc4c(cc2[C@@H]3[C@@H]1O)OCO4 | inactive
56 | Cc1ncsc1CCCl | inactive
57 | CC(Cl)Cl | inactive
58 | N[C@H](C(=O)O)c1cc(=O)[nH]o1 | inactive
59 | c1csc(CN2CC3(CCNCC3)C2)n1 | inactive
60 | COc1ccc(CN2CCN(c3ccccc3F)CC2)c(OC)c1 | inactive
61 | N#CCCCl | inactive
62 | Cn1c(O)c(C=NCCN2CCNCC2)c(=O)n(C)c1=O | inactive
63 | BrC1C(Br)C(Br)C(Br)C(Br)C1Br (stereo not drawn) | 5.01 µM (active)
